Source: PubChem BioAssay
Active and inactive are the calls of the source.

Key:
[1] = system: Plasmodium falciparum Sir2 (PF13_0152, Sir2A); assay: Plasmodium falciparum Sir2A binding compounds – biochemical, small-molecule microarray, 635 nm fluorescence, primary screen (AID 1098); details: fluorescence 635 nm, higher = more signal;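 further: score merges spot fluorescence intensity with its signal-to-noise ratio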
[2] = probe aDKK1 binding to arrayed compounds – biochemical, biotinylated probe, 635/667 nm fluorescence, primary screen (AID 1099); details: small-molecule microarray, higher = more signal;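 further: score merges 667nm spot fluorescence with signal to noise across triplicate slides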
[3] = probe aCHRDL2 binding to arrayed compounds – biochemical, biotinylated probe, 635/667 nm fluorescence, primary screen (AID 1100); details: small-molecule microarray, higher = more signal
[4] = change in splice reporter luminescence, either direction, cell-based, HEK293, spliceosome inhibition project, primary screen (AID 1101); details: HEK293 splicing luciferase reporter, 24 h, higher = more signal, called active from +8 up or from −8 down;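 further: HEK293 cells carrying a splicing-competent luciferase reporter gene; test concentration not given here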
[5] = molecular target: Fibroblast growth factor 10 (Homo sapiens) (UniProt O15520); assay: compounds binding fibroblast growth factor 10 – biochemical, small-molecule microarray, 635 nm fluorescence, primary screen (AID 1102); details: FGF10 binding, fluorescence 635 nm, higher = more signal
Chain of Fibroblast growth factor 10 (Homo sapiens) (O15520 whole entry, looked up): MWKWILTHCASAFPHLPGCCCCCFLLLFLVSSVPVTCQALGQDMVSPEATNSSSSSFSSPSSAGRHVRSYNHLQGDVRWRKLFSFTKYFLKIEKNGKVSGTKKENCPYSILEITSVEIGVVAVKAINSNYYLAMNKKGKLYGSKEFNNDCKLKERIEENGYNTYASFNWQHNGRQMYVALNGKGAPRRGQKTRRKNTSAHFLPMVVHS

[6] = system: glycogen synthase kinase-3 (GSK3A per assay name; protocol says GSK3B); assay: compounds binding glycogen synthase kinase-3 – biochemical, small-molecule microarray, 635 nm fluorescence, GSK3A, primary screen (AID 1103); details: fluorescence 635 nm, higher = more signal; further: the record names both GSK3A and GSK3B
[7] = molecular target: Epidermal growth factor receptor (Homo sapiens) (UniProt P00533); assay: compounds binding epidermal growth factor receptor – biochemical, small-molecule microarray, 635 nm fluorescence, primary screen (AID 1104); details: EGFR binding, higher = more signal;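 further: score merges 667 nm emission intensity with spot signal to noise over triplicate slides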
Chain of Epidermal growth factor receptor (Homo sapiens) (P00533 whole entry, looked up): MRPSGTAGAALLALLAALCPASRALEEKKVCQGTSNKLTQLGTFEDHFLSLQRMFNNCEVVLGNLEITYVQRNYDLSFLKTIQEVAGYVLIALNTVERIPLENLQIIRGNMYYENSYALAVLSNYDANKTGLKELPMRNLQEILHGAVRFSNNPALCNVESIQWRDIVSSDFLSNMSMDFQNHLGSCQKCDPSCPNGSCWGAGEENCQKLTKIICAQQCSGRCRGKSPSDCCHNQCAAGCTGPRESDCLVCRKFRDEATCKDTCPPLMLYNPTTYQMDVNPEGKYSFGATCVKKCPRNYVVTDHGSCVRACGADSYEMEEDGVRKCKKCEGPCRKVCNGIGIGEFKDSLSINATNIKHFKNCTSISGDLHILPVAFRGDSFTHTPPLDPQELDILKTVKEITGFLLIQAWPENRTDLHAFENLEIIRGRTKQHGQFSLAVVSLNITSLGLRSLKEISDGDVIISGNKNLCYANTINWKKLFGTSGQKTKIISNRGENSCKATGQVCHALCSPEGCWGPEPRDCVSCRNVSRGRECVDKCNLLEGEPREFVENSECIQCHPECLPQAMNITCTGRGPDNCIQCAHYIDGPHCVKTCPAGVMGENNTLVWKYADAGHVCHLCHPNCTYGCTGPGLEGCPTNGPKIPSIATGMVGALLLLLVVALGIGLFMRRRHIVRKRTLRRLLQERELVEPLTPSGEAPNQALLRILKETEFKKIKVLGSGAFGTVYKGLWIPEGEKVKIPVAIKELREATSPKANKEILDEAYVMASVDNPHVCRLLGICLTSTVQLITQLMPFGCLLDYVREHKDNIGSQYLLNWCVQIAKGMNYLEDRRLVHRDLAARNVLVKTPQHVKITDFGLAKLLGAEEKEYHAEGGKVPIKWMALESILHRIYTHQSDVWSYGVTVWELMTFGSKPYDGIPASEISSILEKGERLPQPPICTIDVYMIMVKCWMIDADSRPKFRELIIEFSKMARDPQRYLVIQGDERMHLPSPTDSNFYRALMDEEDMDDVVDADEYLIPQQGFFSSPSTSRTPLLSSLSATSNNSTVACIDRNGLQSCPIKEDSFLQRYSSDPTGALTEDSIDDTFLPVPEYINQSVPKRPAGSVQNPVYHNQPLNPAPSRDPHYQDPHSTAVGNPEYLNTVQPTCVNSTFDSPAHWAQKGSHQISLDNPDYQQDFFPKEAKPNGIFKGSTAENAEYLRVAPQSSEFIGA

[8] = molecular target: Follistatin-related protein 3 (Homo sapiens) (UniProt O95633); assay: compounds binding follistatin-related protein 3 – biochemical, small-molecule microarray, 635 nm fluorescence, primary screen (AID 1105); details: FSTL3 binding, higher = more signal;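 further: score merges emission near 667 nm and signal to noise per printed spot across three slides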
Chain of Follistatin-related protein 3 (Homo sapiens) (O95633 whole entry, looked up): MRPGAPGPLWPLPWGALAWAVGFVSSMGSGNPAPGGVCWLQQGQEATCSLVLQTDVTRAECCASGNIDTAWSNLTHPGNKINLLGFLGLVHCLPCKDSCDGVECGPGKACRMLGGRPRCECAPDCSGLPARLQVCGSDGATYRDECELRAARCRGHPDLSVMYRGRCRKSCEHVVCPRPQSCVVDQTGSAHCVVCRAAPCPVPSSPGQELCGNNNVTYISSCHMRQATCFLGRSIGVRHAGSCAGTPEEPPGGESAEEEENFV

[9] = molecular target: Dickkopf-related protein 1 (Homo sapiens) (UniProt O94907); assay: small molecules binding DKK1 protein – biochemical, small-molecule microarray, 635 nm fluorescence scan, primary screen (AID 1106); details: higher = more signal;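 further: score merges emission near 667 nm with signal to noise over three replicate slides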
Chain of Dickkopf-related protein 1 (Homo sapiens) (O94907 whole entry, looked up): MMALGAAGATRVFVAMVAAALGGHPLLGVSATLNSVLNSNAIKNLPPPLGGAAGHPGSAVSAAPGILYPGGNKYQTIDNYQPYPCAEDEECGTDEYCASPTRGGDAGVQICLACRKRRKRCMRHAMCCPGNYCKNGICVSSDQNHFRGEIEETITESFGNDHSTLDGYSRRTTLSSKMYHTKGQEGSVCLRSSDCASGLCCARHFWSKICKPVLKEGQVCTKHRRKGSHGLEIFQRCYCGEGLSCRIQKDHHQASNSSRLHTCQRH

[10] = system: Inhibin beta A chain (activin A); assay: small molecules binding activin A – biochemical, small-molecule microarray, 635 nm fluorescence scan, primary screen (AID 1107); details: INHBA, higher = more signal;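 further: mouse activin A protein probed at 4.33 µg/mL on printed slides; score merges bound-protein fluorescence near 667 nm with spot signal-to-noise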
[11] = system: Human papillomavirus type 1a protein E7 (residues 44-93); assay: small molecules binding HPV E7 44-93 – biochemical, small-molecule microarray, residues 44-93, 635 nm fluorescence, primary screen (AID 1108); details: fluorescence 635 nm, higher = more signal;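 further: E7 fragment applied at 1 µg/mL in TBST for 1 h at 4 C; score combines spot fluorescence with its signal to noise ratio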
[12] = hepatitis C replication reporter changes, two-sided – Huh7 cells, luciferase reporter, HCV replication inhibitor project, primary screen (AID 1109); details: Huh7 HCV replicon luciferase reporter, 48 h; higher = more signal;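 further: huh7 hepatoma cells harbouring a luciferase neomycin HCV replicon reporter; luciferase luminescence as measure of HCV replicon replication; test concentration not given here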
[13] = molecular target: Left-right determination factor 2 (Homo sapiens) (UniProt O00292); assay: small molecules binding LEFTY2 protein – biochemical, small-molecule microarray, 635 nm fluorescence scan, primary screen (AID 1110); details: higher = more signal
Chain of Left-right determination factor 2 (Homo sapiens) (O00292 whole entry, looked up): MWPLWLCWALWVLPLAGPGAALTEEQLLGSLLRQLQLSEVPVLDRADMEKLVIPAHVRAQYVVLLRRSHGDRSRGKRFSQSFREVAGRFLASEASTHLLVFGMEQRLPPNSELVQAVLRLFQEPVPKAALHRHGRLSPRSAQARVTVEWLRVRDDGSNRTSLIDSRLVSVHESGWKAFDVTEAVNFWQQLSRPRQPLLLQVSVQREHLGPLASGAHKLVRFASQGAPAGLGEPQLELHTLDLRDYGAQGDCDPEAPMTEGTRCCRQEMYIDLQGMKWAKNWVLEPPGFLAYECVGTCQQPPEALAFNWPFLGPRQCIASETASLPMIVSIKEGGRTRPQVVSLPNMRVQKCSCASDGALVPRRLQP

[14] = molecular target: Calmodulin-1 (Homo sapiens) (UniProt P0DP23); assay: small molecules binding calmodulin-1 with EGTA – biochemical, small-molecule microarray, Cy5-labelled CALM1, profiling panel (AID 1111); details: Cy5-CALM1 binding fluorescence, higher = more signal;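 further: labelled calmodulin applied in Tris saline Tween buffer holding calcium plus EGTA and DTT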
[15] = molecular target: Calmodulin-1 (Homo sapiens) (UniProt P0DP23); assay: small molecules binding Ca-loaded calmodulin-1 – biochemical, small-molecule microarray, Cy5-labelled CALM1, plus calcium, artefact control for SMM control-protein annotation, profiling panel (AID 1112); details: Cy5-CALM1 binding fluorescence, higher = more signal;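 further: score merges spot fluorescence with signal to noise from triplicate slides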
[16] = probe aWnt5a binding to arrayed compounds – biochemical, biotinylated probe, 635/667 nm fluorescence, primary screen (AID 1113); details: small-molecule microarray, higher = more signal;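 further: score merges 667 nm fluorescence intensity with signal-to-noise per printed feature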
[17] = probe aShh binding to arrayed compounds – biochemical, biotinylated probe, 635/667 nm fluorescence, primary screen (AID 1114); details: small-molecule microarray, higher = more signal;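 further: probe is biotin-labelled aShh protein from a stem cell growth factor screen; measures binding of labelled protein to compounds printed on the slide; score merges feature fluorescence at 667 nm with signal-to-noise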
[18] = probe aNog binding to arrayed compounds – biochemical, biotinylated probe, 635/667 nm fluorescence, primary screen (AID 1115); details: small-molecule microarray, higher = more signal;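 further: probe is biotinylated aNog protein used at 0.15 µg/mL for 1 h at 4 C; z-score combines 667 nm fluorescence of each spot with its signal to noise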
[19] = molecular target: Torsin-1A-interacting protein 1 (Homo sapiens) (UniProt Q5JTV8); assay: compound microarray binding of lysate hLAP1 – cell lysate, small-molecule microarray, COS7 lysate, 635/667 nm fluorescence, primary screen (AID 1116); details: 635 nm fluorescence, higher = more signal
Chain of Torsin-1A-interacting protein 1 (Homo sapiens) (Q5JTV8 whole entry, looked up): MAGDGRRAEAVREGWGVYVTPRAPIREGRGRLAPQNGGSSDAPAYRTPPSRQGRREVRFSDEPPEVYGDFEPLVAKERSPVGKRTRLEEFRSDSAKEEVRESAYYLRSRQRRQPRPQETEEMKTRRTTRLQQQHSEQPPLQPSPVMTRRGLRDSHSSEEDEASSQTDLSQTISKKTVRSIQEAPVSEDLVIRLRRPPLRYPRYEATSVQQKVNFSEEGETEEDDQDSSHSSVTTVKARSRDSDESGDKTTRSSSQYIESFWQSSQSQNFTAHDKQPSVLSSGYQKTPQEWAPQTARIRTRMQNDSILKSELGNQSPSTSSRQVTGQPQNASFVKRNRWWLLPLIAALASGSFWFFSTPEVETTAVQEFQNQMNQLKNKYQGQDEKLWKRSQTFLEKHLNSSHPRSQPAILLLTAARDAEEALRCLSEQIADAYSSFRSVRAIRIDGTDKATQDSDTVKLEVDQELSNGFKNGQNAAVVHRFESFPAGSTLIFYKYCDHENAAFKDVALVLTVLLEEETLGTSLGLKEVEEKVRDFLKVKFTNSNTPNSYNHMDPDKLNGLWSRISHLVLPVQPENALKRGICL

[20] = molecular target: Alpha-bungarotoxin (Bungarus multicinctus) (UniProt P60615); assay: compounds binding labelled alpha-BTX control protein – biochemical, small-molecule microarray, Alexa647 label, 635/667 nm fluorescence, artefact control for SMM control protein annotation, profiling panel (AID 1117); details: alpha-BTX-A647 binding fluorescence, higher = more signal
Chain of Alpha-bungarotoxin (Bungarus multicinctus) (P60615 whole entry, looked up): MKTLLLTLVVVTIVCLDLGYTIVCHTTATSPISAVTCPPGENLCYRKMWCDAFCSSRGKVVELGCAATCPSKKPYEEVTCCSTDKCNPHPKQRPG

| Compound | composite z-score [1] | composite z-score [2] | composite z-score [3] | z-score [4] | composite z-score [5] | composite z-score [6] | composite z-score [7] | composite z-score [8] | composite z-score [9] | composite z-score [10] | composite z-score [11] | z-score [12] | composite z-score [13] | composite z-score [14] | composite z-score [15] | composite z-score [16] | composite z-score [17] | composite z-score [18] | composite z-score [19] | composite z-score [20] |
| --- | --- | --- | --- | --- | --- | --- | --- | --- | --- | --- | --- | --- | --- | --- | --- | --- | --- | --- | --- | --- |
| C=CCNC(=O)[C@@H]1[C@H]2C(=O)O[C@H](c3ccccc3)[C@H](c3ccccc3)N2[C@H](c2ccc(O)cc2)[C@@]12C(=O)N(C(=O)OCCOC)c1ccc(C#Cc3ccc(OC)cc3)cc12 | 1.12 | 0.51 | -0.382 | -1.16 (inactive) | 0.793 | 1.3 | 0.541 | 0.62 | 1.12 | -0.071 | 1.13 | -1.77 | 0.638 | 1.75 | 0.185 | -0.0368 | -0.0011 | 0.315 | 1.13 | 0.579 |
| COC(=O)c1c2oc(c1C(=O)OC)C(=O)N[C@@H](C(C)C)Cn1nncc1C1(CCCCC1)NC(=O)N[C@H](CO)CC2 | 1.54 | -0.212 | 0.0273 | -1.44 (inactive) | -0.0613 | -0.96 | -0.193 | -0.232 | -0.074 | 0.31 | -0.683 | 0.862 | -0.0834 | 0.401 | -0.102 | -0.148 | 0.0899 | -0.0207 | 0.368 | 1.29 |
| COCCOC(=O)N1C(=O)[C@@]2(c3cc(C#CCNC(N)=O)ccc31)[C@H](c1ccccc1OCCO)N1[C@H](c3ccccc3)[C@H](c3ccccc3)OC(=O)[C@H]1[C@@H]2C(=O)Nc1nc2ccccc2s1 | 0.852 | 0.868 | 1.13 | -0.349 (inactive) | 0.141 | 0.218 | 0.135 | 0.572 | 0.505 | 0.887 | 0.872 | 0.048 | 0.163 | 1.58 | 1.14 | -0.0758 | 0.284 | 0.561 | 0.745 | 2.51 |
| O=C1O[C@H](c2ccccc2)[C@H](c2ccccc2)N2[C@H]1[C@@H](C(=O)NC[C@H](O)c1ccccc1)[C@]1(C(=O)Nc3ccc(C#CC4(O)CCCCCC4)cc31)[C@H]2c1ccc(O)cc1 | 0.59 | 0.601 | 0.471 | 1.13 (inactive) | 1.05 | 1.15 | 0.251 | 0.715 | 0.324 | -0.0905 | 1.35 | 0.34 | 0.462 | 0.612 | 0.107 | -0.0542 | -0.0769 | 0.528 | 1.08 | 1.34 |
| O=C1N(CCS(=O)(=O)c2ccccc2)Cc2ccccc2[C@@H]2OC(c3ccc(OCCCO)cc3)=N[C@]12Cc1ccccc1 | 1.61 | 1.22 | 1.14 | -0.127 (inactive) | 1.37 | 1.33 | 0.267 | 1.33 | 0.797 | 0.49 | 0.427 | -1.4 | 0.533 | 1.88 | 0.189 | 0.0614 | 0.191 | 0.998 | 1.16 | 2.73 |
| CC(C)N1C(=O)c2ccccc2[C@@H](C(=O)NCc2ccccc2)[C@@H]1c1ccc(CO)cc1 | 1.05 | 0.326 | 0.932 | -0.242 (inactive) | -0.844 | 0.192 | -0.183 | -0.0398 | -0.319 | 0.481 | 0.319 | 0.313 | -0.514 | -0.808 | 0.306 | -0.178 | -0.203 | 0.198 | 0.481 | -1.92 |
| COc1ccc([Si](C)(C)[C@@H]2[C@@H](CCn3cc(CCO)nn3)O[C@]3(C(=O)N(Cc4ccc(N5C(=O)c6cccc7cccc5c67)cc4)c4ccccc43)[C@H]2C)cc1 | 0.831 | 0.134 | 0.207 | -2.39 (inactive) | 0.266 | 0.0923 | 0.248 | 0.334 | 0.258 | 0.581 | 0.119 | -5.16 | 0.316 | 1.22 | 0.863 | -0.0459 | 0.112 | -0.284 | 0.758 | 1.6 |
| Cc1ccc(N2C(=O)c3ccccc3[C@](C)(C(=O)NCC(F)(F)F)[C@@H]2c2ccc(CO)cc2)nc1 | 0.919 | 0.421 | 0.949 | 0.21 (inactive) | -0.975 | -1.29 | -1.27 | -1.82 | -1.15 | -0.528 | -2.53 | 0.208 | -1.47 | -0.538 | 0.733 | -0.132 | -0.291 | -0.136 | -0.438 | -1.58 |
| C=C(COC)C(=O)CC[C@H](OC(=O)c1cccnc1)c1cccc(OCCO)c1 | 0.935 | 0.706 | 0.169 | -0.686 (inactive) | 1.09 | 0.538 | 0.041 | 0.431 | 0.994 | 1.23 | -0.298 | -0.87 | 0.203 | -0.638 | -0.282 | 0.506 | 0.841 | 0.958 | 1.49 | -0.923 |
| C=CCC(OC(C)=O)[C@@H]1[C@@H](N(Cc2ccc(-c3ccccc3)cc2)C(=O)c2ccc(-c3ccccc3)cc2)c2cc(OCCCO)ccc2N1C(=O)c1ccc(-c2ccccc2)cc1 (stereo not given in full) | -0.104 | 0.603 | 0.672 | -1.34 (inactive) | -0.132 | -0.0347 | -0.137 | 0.145 | -0.141 | 1.11 | -0.172 | 0.967 | 0.337 | 0.681 | 0.92 | -0.11 | -0.324 | 0.347 | 0.315 | 0.459 |
| CCN(CC)c1ccc(N2CC=CC34O[C@@H]5C=CCOC(=O)[C@@H]5[C@H]3C(=O)N(C(CO)C(C)C)[C@@H]4C2=O)cc1 (stereo not given in full) | -0.0952 | -0.239 | -0.202 | -0.133 (inactive) | -0.608 | -0.142 | -1.01 | -0.586 | 0.0041 | 0.761 | -0.825 | -0.496 | -0.827 | -0.647 | -0.752 | -0.129 | -0.0626 | -0.481 | -0.257 | -0.274 |
| [N-]=[N+]=NCc1ccccc1C[C@]1(C(=O)NCc2ccccc2)N=C(c2ccc(OCCCO)cc2)O[C@H]1c1ccccc1 | 1.01 | 1.51 | 1.28 | 0.359 (inactive) | 0.19 | -0.516 | -0.864 | -0.565 | -1.03 | 0.928 | 0.508 | -1.95 | -0.941 | 1.82 | 1.36 | 0.108 | 0.23 | 0.682 | 1.31 | 1.22 |
| CCCC[C@@H](O)C1=C(C)C[C@H]2C(=O)N(C)C(=O)[C@H]2[C@H]1CO | 1.42 | -0.372 | -0.493 | -0.72 (inactive) | 0.755 | 0.349 | 0.269 | 0.229 | 0.3 | -0.301 | 0.276 | 0.739 | 0.322 | -0.409 | -0.471 | -0.0944 | 0.0141 | 0.185 | 0.0605 | 0.548 |
| CC(C)(C)OC(=O)CC[C@@]1(C(=O)NCc2ccccc2)N=C(c2ccc(OCCCO)cc2)O[C@@H]1c1ccccc1CN=[N+]=[N-] | 1.08 | 1.06 | 0.997 | 0.014 (inactive) | 1.16 | 1.3 | 0.0887 | 0.622 | 0.11 | 0.664 | -0.179 | -2.28 | 0.0022 | 1.61 | 0.605 | 0.164 | -0.0446 | 0.799 | 0.487 | 1.55 |
| COCCCNC(=O)[C@@]1(CCS(=O)(=O)c2ccccc2)N=C(c2ccc(OCCCO)cc2)O[C@H]1c1ccccc1CN=[N+]=[N-] | 1.14 | 1.17 | 1.12 | -0.594 (inactive) | 1.14 | 1.31 | 0.184 | 0.847 | 0.245 | 1.22 | 1.13 | -2.04 | 0.266 | 2.02 | 0.986 | 0.183 | 0.81 | 0.64 | 0.732 | 2.42 |
| C=CC[C@]1(C(=O)N2CCCCC2)COC(c2ccc(OCCCO)cc2)=N1 | -0.0697 | -0.0336 | 0.83 | 0.682 (inactive) | -0.621 | -0.217 | -1 | -1.32 | -0.358 | 1.28 | 0.0296 | -1.1 | -0.727 | -1.56 | -0.29 | -0.176 | -0.138 | 0.179 | 1.01 | -0.212 |
